Screens from PubChem.
GLS inh – inhibitors of human glutaminase (GLS). O94925. GLS enzymatic activity, qHTS titration. Potency, µM (titrated, usually from 45.5 µM), for inactives: top-dose activity change, negative = inhibition, hits mostly inhibitors. 410,000 tested, 0.21% active. AID 624170; further: on the % scale 0 is the no-effect control and ±100 the full control effect
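hKGA in 45 mM KH2PO4 (pH 8.2), 0.02% Tween-20 with compound, then 1mM L-Glutamine (stock as added) plus glutamate oxidase/HRP/Amplex red coupling mix. Fluorescence read initially and after 30 min at RT; signal change reflects glutamate formation.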
JMJD2A Tudor inh – inhibitors of human JMJD2A Tudor domain. O75164. AlphaScreen JMJD2A-Tudor / H3K4me3 peptide binding. Potency, µM (titrated, usually from 114 µM), for inactives: at the highest dose activity change, negative = inhibition, usual class: inhibitors. 390,000 tested, 4.4% active; further: on the % scale 0 is the no-effect control and ±100 the full control effect; nearly all actives have a fitted effect of over 50% in size
G9a block – inhibitors of human histone lysine methyltransferase G9a; AID 504332; 350,000 tested, 8.8% active; G9a H3K9 monomethylation, AlphaScreen, 2 h; Potency, µM (top dose mostly 102 µM), inactives show at the top dose activity, negative = inhibition, hits mostly inhibitors; further: on the % scale 0 is the no-effect control and ±100 the full control effect; nearly all actives have a fitted effect of over 75% in size
Target sequence (Q96KQ7 913-1193 limits assumed): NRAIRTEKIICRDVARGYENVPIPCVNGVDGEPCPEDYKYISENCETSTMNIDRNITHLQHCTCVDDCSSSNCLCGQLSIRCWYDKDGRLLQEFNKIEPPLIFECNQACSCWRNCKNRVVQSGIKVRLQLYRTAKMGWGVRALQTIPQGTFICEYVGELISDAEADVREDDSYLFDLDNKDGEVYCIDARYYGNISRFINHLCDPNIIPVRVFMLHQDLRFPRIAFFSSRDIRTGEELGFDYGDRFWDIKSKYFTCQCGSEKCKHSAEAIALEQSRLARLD
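Methyltransferase reactions run at room temperature for 2 h (20 nM enzyme, 500 nM biotin-H3K9 peptide, 20 uM SAM) after a 15 min compound preincubation; product detected by AlphaScreen beads and anti-H3K9me1 antibody.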
HP1b chromo inh – HP1-beta chromodomain-methylated histone interaction inhibition. 390,000 tested, 0.56% active. P83916. Potency, µM (highest dose often 114 µM), for the others: at the highest dose activity change, negative = inhibition, hits mostly inhibitors. AID 540317. AlphaScreen HP1-beta / biotin-H3K9me3 peptide binding; further: nearly all actives have a fitted effect of over 70% in size
Target sequence (P83916 whole entry, looked up): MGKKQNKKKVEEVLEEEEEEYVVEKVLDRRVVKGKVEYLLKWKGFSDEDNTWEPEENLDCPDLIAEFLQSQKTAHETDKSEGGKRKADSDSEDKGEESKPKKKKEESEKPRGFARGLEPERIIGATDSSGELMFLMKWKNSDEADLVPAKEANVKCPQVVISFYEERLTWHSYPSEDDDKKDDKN
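HP1-beta protein (50 nM final) preincubated 30 min at room temperature with biotinylated H3(1-18)K9me3 peptide (50 nM) in PBS pH 7.4, 0.01% Tween-20, then compound added for 30 min. AlphaScreen streptavidin donor/nickel chelate acceptor beads (10 ug/mL final), 30 min dark, luminescence read.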
BAZ2B block – inhibitors of human BAZ2B bromodomain; AlphaScreen BAZ2B-H3K14Ac peptide displacement; Potency, µM (series often up to 114 µM), for inactives: top-dose activity change, negative = inhibition, usual class: inhibitors; 360,000 tested, 4.4% active; AID 504333; Q9UIF8; further: on the % scale 0 is the no-effect control and ±100 the full control effect; nearly all actives have a fitted effect of over 60% in size
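Multi-concentration screen (max 110 uM) measuring displacement of acetylated histone H3 peptide from BAZ2B by AlphaScreen, using 50 nM protein, 50 nM peptide and 10 ug/mL streptavidin donor plus Ni-chelate acceptor beads.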
An asterisk follows results filed as active; ! = not active in a repeat; [ ] = another dose, or the depositor's remark. Shown are actives, neighbours in structure and some others; about 10% of the full set was active somewhere. The call rests on the fitted dose curve; in most records, active means well fitted curve in the direction sought with a large enough effect; inconclusive means small, poorly fitted or top-dose-only effect, or another doubt; inactive means no such curve, though single readings can be large; an effect the other way counts as inactive or inconclusive. Potency means the concentration at half of the fitted maximal effect.

For Cc1nnc(SCc2ccc(F)cc2)s1 the results were GLS inh -7%, JMJD2A Tudor inh 8%, G9a block -1%[12.7 µM], HP1b chromo inh 45% and BAZ2B block 15%.
For O=C1CCC(=O)N1OCCCOc1ccc(Br)cc1Cl the results were GLS inh -1%, JMJD2A Tudor inh 10%, G9a block -13%[59 µM], HP1b chromo inh 69% and BAZ2B block 0%.
`CCOc1ccc(/C(O)=C2/C(=O)C(=O)N(c3ncccn3)C2c2ccc(Cl)cc2)cc1` (configuration not stated) gave GLS inh 23%, JMJD2A Tudor inh -20%, G9a block 50µM*, HP1b chromo inh 19% and BAZ2B block inconclusive.
CCOC(=O)c1c(-c2cccc([N+](=O)[O-])c2)csc1N was read as GLS inh 39%, JMJD2A Tudor inh inconclusive, G9a block inconclusive, HP1b chromo inh -24% and BAZ2B block 50µM*.
c1ccc2c(N3CCOCC3)nc(-c3ccoc3)nc2c1 was read as G9a block 14%[0.501 µM].
For CCOc1ccc(C(=O)Nc2ccc(C(=O)OCc3cc(=O)n4c(C)csc4n3)cc2)cc1 the results were GLS inh 0%, JMJD2A Tudor inh -28%, G9a block 0%[59 µM], HP1b chromo inh 57% and BAZ2B block -39%.
`CC(C)N(C)c1ncnc2c1ncn2[C@H]1CN(Cc2cccs2)C[C@@H](CO)O1` gave GLS inh -6%.
`COc1cccc(S(=O)(=O)NCc2ccc(C(=O)N3CCN(Cc4ccccc4)CC3)cc2)c1` gave GLS inh 3%, JMJD2A Tudor inh -29%, HP1b chromo inh 17% and BAZ2B block -39%.
`CCCc1cc(=O)[nH]c(SCC(=O)c2cc(C)n(C)c2C)n1` gave GLS inh -3%, JMJD2A Tudor inh -32%, G9a block 50µM*, HP1b chromo inh 17% and BAZ2B block -35%.
COC(=O)c1cc2sccc2n1CC(=O)Nc1ccc(C)cc1C was read as GLS inh -10%, JMJD2A Tudor inh -17%, G9a block -7%[59 µM], HP1b chromo inh 6% and BAZ2B block -1%.
For CCC(=O)c1ccc(OCCn2cnc3ccccc32)cc1 the results were GLS inh -8%, JMJD2A Tudor inh 79µM*, G9a block 11%[12.7 µM], HP1b chromo inh 5% and BAZ2B block -26%.
O=C(O)c1cccnc1SCc1cn2cc(Br)ccc2n1 was read as GLS inh -1%, JMJD2A Tudor inh -23%[11.4 µM], G9a block 50µM*, HP1b chromo inh 5% and BAZ2B block inconclusive.
`CC(NC(=O)CCCC1=NS(=O)(=O)c2ccccc2N1)c1ccccc1` (configuration not stated) gave GLS inh -3%, JMJD2A Tudor inh -11%, G9a block 4%[59 µM], HP1b chromo inh 28% and BAZ2B block 2%.
For COC(=O)c1cc2oc3ccccc3c2n1CC(=O)Nc1ccc(C)cc1Cl the results were GLS inh -2%, JMJD2A Tudor inh -16%, G9a block 1%[59 µM], HP1b chromo inh 19% and BAZ2B block 3%.
Cc1cc(Cl)c(OCCOCCN2CCCC(C)C2)c(Br)c1 (configuration not stated) was read as GLS inh -14%, JMJD2A Tudor inh inconclusive, G9a block 16µM*, HP1b chromo inh 6% and BAZ2B block 56µM*.
COc1ccc(CN2CCNC(=O)C2CC(=O)NCCN2CCCCC2=O)c(F)c1 (configuration not stated) was read as GLS inh -1%, JMJD2A Tudor inh -6%, HP1b chromo inh 44% and BAZ2B block -1%.
CCc1ccc(C2NC(c3ccc(CC)cc3)C([N+](=O)[O-])C(C)(C)C2[N+](=O)[O-])cc1 (configuration not stated) was read as GLS inh 0%, JMJD2A Tudor inh -22%, G9a block -9%[59 µM], HP1b chromo inh 15% and BAZ2B block 1%.
For O=[N+]([O-])c1cccc(-c2ccc(C(=S)N3CCN(c4ccccc4)CC3)o2)c1 the results were GLS inh -7%, JMJD2A Tudor inh inconclusive, G9a block 3.5µM*, HP1b chromo inh inconclusive and BAZ2B block inconclusive.
`O=C(c1ccccc1-c1ncc[nH]1)N1CCc2c([nH]c3ccccc23)C1c1ccccn1` (configuration not stated) gave GLS inh 13%, JMJD2A Tudor inh inconclusive, HP1b chromo inh -25% and BAZ2B block 28µM*.
`CCCCNC(=O)c1nn2c(C(F)(F)F)cc(-c3ccc(OC)cc3)nc2c1Br` gave GLS inh -3%, JMJD2A Tudor inh 35µM*, G9a block 0%[59 µM], HP1b chromo inh 23% and BAZ2B block 0%.
CC1(c2ccccc2)NC(=O)N(CC(=O)Nc2ccc(N3CCOCC3)cc2N2CCOCC2)C1=O (configuration not stated) was read as GLS inh -1%, JMJD2A Tudor inh 1%, G9a block 56µM*, HP1b chromo inh 5% and BAZ2B block 5%.
Cc1ccc(N2NC(=O)/C(=C\c3cc4c(cc3[N+](=O)[O-])OCO4)C2=O)cc1C was read as GLS inh inconclusive, JMJD2A Tudor inh inconclusive, G9a block 25µM*, HP1b chromo inh inconclusive and BAZ2B block 45µM*.
COc1cc(CNCc2ccccc2)cc(Cl)c1OC was read as GLS inh 3%, JMJD2A Tudor inh 3%, G9a block inconclusive, HP1b chromo inh 32% and BAZ2B block -19%.
`Cc1ccc(C(=O)Nc2nnc(-c3ccco3)o2)cc1C` gave GLS inh 1%, JMJD2A Tudor inh -5%, G9a block 6%, HP1b chromo inh 37% and BAZ2B block inconclusive.
`O=S(=O)(Nc1cccc2ncccc12)c1cccs1` gave GLS inh 1%, JMJD2A Tudor inh 56µM*, G9a block 28%[59 µM], HP1b chromo inh 31% and BAZ2B block 56µM*.
For O=C(N/N=C/c1ccc(OC(=O)c2ccccc2)cc1)c1cccnc1 the results were GLS inh 8%, JMJD2A Tudor inh -28%, G9a block 20µM*, HP1b chromo inh inconclusive and BAZ2B block inconclusive.
For COc1ccc(C(=O)N2CCC[C@@]3(CCN(Cc4ccc(C#N)cc4)C3)C2)cc1 the results were G9a block 1%[12.7 µM].
`N[C@@H](Cc1cc(I)c(Oc2ccc(O)c(I)c2)c(I)c1)C(=O)O` gave GLS inh 16µM*!, JMJD2A Tudor inh -24%, G9a block 4µM*!, HP1b chromo inh -21% and BAZ2B block 50µM*!.
Cn1nnnc1SCC1=C(C(=O)O)N2C(=O)C(NC(=O)Cn3nc(C(F)F)cc3C3CC3)C2SC1 (configuration not stated) was read as GLS inh -1%, JMJD2A Tudor inh -18%, G9a block inconclusive, HP1b chromo inh 25% and BAZ2B block 71µM*.
